High-throughput results as filed in PubChem BioAssay.
IDH1 R132H inh: human IDH1 R132H inhibition. O75874. IDH1-R132H enzyme, NADPH consumption, diaphorase/resazurin fluorescence. Potency, µM (doses to about 76.6 µM), for inactives: at the highest dose activity change, negative = inhibition, hits mostly inhibitors. hit rate 0.093% among 390,000. AID 602179; further: potency means the concentration at half of the fitted maximal effect; on the % scale 0 is the no-effect control and ±100 the full control effect; nearly all actives have a fitted effect of over 65% in size
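IDH1-R132H (0.5 ug/mL) preincubated 30 min with compound, then NADPH (0.016 mM) and alpha-KG (2 mM) added; 80 min at RT, pH 7.5. Remaining NADPH coupled via diaphorase/resazurin to fluorescence (540/590 nm); concentration-response curves normalized to no-enzyme control.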
Nrf2 ARE act: activators of Nrf2 (ARE) signaling; AREc32 ARE-luciferase reporter (MCF7-derived line), luminescence, 24 h; Potency, µM (highest dose often 46.1 µM), for inactives: at the top dose activation, usual class: activators; hit rate 0.31% among 410,000; AID 624171; further: potency means the concentration at half of the fitted maximal effect; % of control where 0% means no effect; nearly all actives have a fitted effect of over 65% in size
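Luminescent ARE reporter assay in AREc32_Fluc cells: overnight plating at 37 deg C, 24 hr compound incubation, Steady-Glo added, 30 min RT before reading.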
LDHA inh: LDHA (human) enzyme inhibition; activity change, % (values are at about 110 or 230 µM); P00338; hit rate 0.15% among 480,000; purified LDHA, NADH/diaphorase-resazurin fluorescence; stronger effect = lower value; in the data active means activity change below about -30%; inconclusive means mostly about -25% to -30%;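 further: plate controls were DMSO wells for no effect and wells without enzyme for full effect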
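Human LDH5 (2 nM) was incubated with 0.06 mM NADH and 0.2 mM pyruvate for 5 min at room temperature in Tris pH 7.4. Remaining NADH was coupled through diaphorase/resazurin, and resorufin fluorescence was read at 0 and 20 min.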
A549 viability: kills or reduces viability of A549 cells in Nrf2 counter-screen | A549 ARE-Fluc cells, CellTiter-Fluor viability, 18-24 h | Potency, µM (highest dose often 46 µM), inactives show at the top dose activity change, negative = cytotoxicity, most hits filed as inhibitors | hit rate 0.16% among 390,000 | AID 504648; further: potency means the concentration at half of the fitted maximal effect; on the % scale 0 is the no-effect control and ±100 the full control effect
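A549 ARE_Fluc cells in 5% FBS OPTI-MEM were exposed to compounds in concentration-response for 18-24 h at 37 deg C. Viability was read by CellTiter-Fluor fluorescence (Ex 405/Em 525) after 30 min, before the luciferase read.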
Nrf2 block: Nrf2 pathway inhibition; Potency, µM (top dose mostly 46 µM), without a hit: at the highest dose activity change, negative = inhibition, hits mostly inhibitors; A549 ARE-Fluc reporter, luciferase luminescence, 18-24 h; hit rate 2.1% among 360,000; AID 504444; further: potency means the concentration at half of the fitted maximal effect; on the % scale 0 is the no-effect control and ±100 the full control effect; nearly all actives have a fitted effect of over 60% in size
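Two sequential reads on A549 ARE_Fluc cells exposed to compound for 18-24 h: a CellTiter-Fluor fluorescence read for viability, then a luciferase luminescence read for Nrf2/ARE activity.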
ALOX12 inh: blocks human arachidonate 12S-lipoxygenase; purified 12hLO, xylenol orange hydroperoxide absorbance; hit rate 1.1% among 580,000; Potency, µM (top dose mostly 108 µM), inactives show at the top dose activity change, negative = inhibition, hits mostly inhibitors; P18054; further: potency means the concentration at half of the fitted maximal effect; on the % scale 0 is the no-effect control and ±100 the full control effect
Target sequence (P18054 whole entry, looked up): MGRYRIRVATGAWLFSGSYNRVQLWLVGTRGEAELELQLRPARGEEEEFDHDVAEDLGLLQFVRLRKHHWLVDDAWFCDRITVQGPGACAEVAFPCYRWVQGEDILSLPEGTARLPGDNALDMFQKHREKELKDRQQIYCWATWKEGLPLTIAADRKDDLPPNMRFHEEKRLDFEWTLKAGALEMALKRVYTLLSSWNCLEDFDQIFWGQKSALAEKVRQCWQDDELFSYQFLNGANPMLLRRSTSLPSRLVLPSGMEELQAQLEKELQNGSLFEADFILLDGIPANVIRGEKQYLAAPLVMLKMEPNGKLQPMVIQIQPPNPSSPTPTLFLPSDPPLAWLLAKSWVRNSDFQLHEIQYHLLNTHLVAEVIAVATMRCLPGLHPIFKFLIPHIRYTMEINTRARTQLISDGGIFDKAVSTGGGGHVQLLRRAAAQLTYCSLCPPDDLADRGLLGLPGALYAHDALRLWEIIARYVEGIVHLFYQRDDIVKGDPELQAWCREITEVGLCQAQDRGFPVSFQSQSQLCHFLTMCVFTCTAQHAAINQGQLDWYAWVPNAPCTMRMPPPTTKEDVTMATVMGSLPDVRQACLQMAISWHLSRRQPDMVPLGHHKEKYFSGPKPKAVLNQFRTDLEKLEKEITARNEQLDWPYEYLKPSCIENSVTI
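Purified human 12hLO (150 nM final) in 25 mM Hepes, 0.01% Triton X-100, pH 7.0 was preincubated 15 min at room temperature with compound. Then 40 uM arachidonic acid was added, 30 min. Hydroperoxide was read by Fe-XO absorbance ratio 573/405 nm.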
Numbers without * were called inactive; ? = inconclusive; nt = no result given; [ ] = remark or other dose. This is a sample that favours compounds with a hit; in the whole collection about 2.7% have one here. Unless noted, the call rests on the fitted dose curve; in most records, active means well fitted curve in the direction sought with a large enough effect; inconclusive means small, poorly fitted or top-dose-only effect, or another doubt; inactive means no such curve, though single readings can be large; an effect the other way counts as inactive or inconclusive.

SMILES | IDH1 R132H inh | Nrf2 ARE act | LDHA inh | A549 viability | Nrf2 block | ALOX12 inh
O=C1OC(c2ccccc2)(c2cc(Br)ccc2O)c2ccccc21 (stereo not given) | ? | -3% | -4 | ? | ? | 45µM*
COc1ccc(CN(C(=O)c2cccs2)C(C(=O)NC2CCCCC2)c2ccc3ncccc3c2)cc1 (stereo not given) | 5% | 3% | -5 | -5% | -6% | 21%
O=C(CSc1nnc(Cc2cc(=O)[nH]c(=O)[nH]2)n1-c1ccc(F)cc1)c1ccc(Cl)cc1 | nt | nt | 3 | nt | nt | -21%
COc1ccc(C(C)=O)cc1CSc1nnc(Nc2ccccc2)s1 | 7% | 4% | -2 | -24% | 23µM* | -1%
Cc1ccc(NC(=O)C23CCC(C)(C(=O)C2)C3(C)C)c(C)c1 (stereo not given) | nt | nt | -6 | nt | nt | ?
Oc1ccccc1/C=N/NC(=S)NC1CC2CCC1C2 (stereo not given) | 5% | 2% | 0 | -12% | 1% | ?
CC1Cc2cc(S(=O)(=O)NCCc3ccccc3)ccc2N1C(=O)C1CC1 (stereo not given) | -13% | 0% | -9 | -2% | ? | -13%
COc1ccc(-c2nc3cc(NC(=O)c4ccccc4OC)ccc3o2)cc1Cl | nt | nt | 1 | nt | nt | ?
CCCCN=c1scc(-c2ccc3c(c2)NC(=O)CO3)n1N=C1CCCC1 | 11% | 4% | 6 | -18% | nt | ?
O=C(C1CCN(c2ncnc3c2nc2n3CCCCC2)CC1)N1CCN(c2ccccc2F)CC1 | -5% | 0% | -5 | 1% | ? | ?
O=C(CCCSc1ccccc1)Nc1nc(-c2ccco2)c(-c2ccco2)s1 | -5% | 13% | 2 | -18% | -17% | 16µM*
O=C(COc1ccc(Cl)cc1Cl)Nc1ccc2oc(-c3cccnc3)nc2c1 | nt | nt | 12 | nt | nt | ?
Cc1cccc(CNc2nc(-c3ccc4c(c3)OCO4)nc3ccccc23)c1 | nt | nt | nt | nt | nt | 40µM*
C/C=C/Cn1c(SCC(=O)Nc2ccccc2)nc2c1c(=O)[nH]c(=O)n2C | nt | nt | 5 | nt | nt | -14%
Cc1ccc(-n2c(Cc3ccccc3)n[nH]c2=S)c(C)c1 | 8% | 0% | 1 | 2% | 13µM* | ?
CCCn1c(C)cc(-c2csc(N)n2)c1C | -2% | 0% | 0 | -13% | 14% | 35µM*
CCCN1C(C(=O)c2ccccc2)=C(OC(=O)COc2ccc(C)cc2)c2ccccc2S1(=O)=O | 8% | -2% | 4 | ? | 18µM* | ?
O=C1NCCCCCCN(C(=O)Nc2ccccc2)[C@H]2C[C@H](c3nc(Cc4ccccc4)no3)C[C@@H]12 | nt | nt | nt | nt | nt | 9%
O=C(NCC(c1ccccc1)c1c[nH]c2ccccc12)c1ccccc1 (stereo not given) | nt | nt | -23 | nt | nt | ?
CC(C)NC(=S)N/N=C/c1sc(N2CCCCC2)nc1-c1cccs1 | -1% | 0% | 1 | -3% | 6% | 35µM*
COC(=O)[C@H]1[C@H](CO)[C@H]2Cn3c(ccc(Br)c3=O)[C@H]2N1C(=O)c1ccccn1 | nt | nt | nt | nt | nt | 0.79µM*
CC(C)(C)c1ccc(-c2n[nH]c(=S)n2Cc2ccccc2)cc1 | -11% | 3% | -7 | -3% | ? | ?
Cc1cc(C)cc(NC(=O)CN(C)S(=O)(=O)c2ccc3[nH]c4c(c3c2)CCCC4)c1 | -8% | 1% | 7 | ? | -84% | -7%
O=C(N1CCCCC1)N1CCN(Cc2nc(C3CC3)no2)CC1 | nt | nt | -5 | nt | nt | -2%
O=C(Nc1cccc(S(=O)(=O)NC2=NCCCCC2)c1)c1ccc(Cl)cc1 | 7% | 0% | -3 | -20% | 15µM* | 8%
SMILES | IDH1 R132H inh | Nrf2 ARE act | LDHA inh | A549 viability | Nrf2 block | ALOX12 inh
Cc1ccc(-c2cc(C(=O)O)c3cccc(C)c3n2)s1 | nt | nt | 5 | nt | nt | 11µM*
CC[C@@]1(O)C(=O)OCc2c1cc1n(c2=O)Cc2cc3c(CN(C)C)c(O)ccc3nc2-1 | 11% | -2% | 7 | ? | 2.3µM* | ?
O=c1cc(-c2ccc(F)cc2)oc2ccccc12 | 2% | 11µM* | -8 | 1% | 11% | 6%
O=c1cc(O)c2sc3nc(C(F)(F)F)c4c(c3c2[nH]1)CCCCC4 | -2% | 0% | -5 | -4% | -11% | -6%
O=C(OCc1ccccc1[N+](=O)[O-])c1cnc2ccccc2c1C(F)(F)F | nt | nt | 2 | nt | nt | ?
COCCNC(=O)CSc1cc(C)c2cc(C)cc(C)c2n1 | nt | nt | 0 | nt | nt | 43%
Cc1cc(C)c(C(N)=O)c(NCc2ccc(Cl)cc2)n1 | nt | nt | 4 | nt | nt | 0%
C=CC[C@@H](CC(=O)N[C@H](CO)Cc1ccccc1)C(=O)N[C@H](COC(=O)[C@@H](CC=C)CC(=O)OC(C)(C)C)Cc1c[nH]c2ccccc12 | 1% | -4% | 6 | 12µM* | 21µM* | -2%
COc1cc(/C=C2\SC(=Nc3ccc(Cl)c(C(=O)O)c3)NC2=O)c(Br)c(Br)c1O | 17% | 0% | -33* | ? | -15% | ?
Cc1cccn2c(=O)c(C=O)c(N3CCCCC3)nc12 | -2% | 0% | -4 | -16% | ? | 3%
Cc1nnc2ccc(N3CCC(C(=O)O)CC3)nn12 | nt | nt | -6 | nt | nt | 32%
CCOc1ccccc1NC(=O)CN(c1ccc(C)cc1)S(=O)(=O)c1c(C)noc1C | 2% | 0% | -1 | -4% | 16µM* | 0%
Brc1ccc(CSc2ccc(-c3ccccn3)nn2)cc1 | nt | nt | -31* | nt | nt | 8%
COc1cc(NC(=O)Cc2ccsc2)ccc1N1CCCC1=O | nt | nt | 1 | nt | nt | -5%
Nc1nc2ccccc2n1/N=C/c1ccc([N+](=O)[O-])s1 | 8% | 6% | -6 | ? | 15µM* | ?
O=C(c1ccc(OC(F)F)cc1)N1CCC(NS(=O)(=O)c2cccs2)CC1 | nt | nt | 5 | nt | nt | -4%
Clc1cnc(N/N=C/c2cccs2)c(Cl)c1 | 3% | ? | 1 | -23% | ? | 307%
COc1ccc(NC(=O)CSc2nc(-c3cccc(C)c3)[nH]c2-c2ccccc2)cc1OC | -6% | -1% | 0 | ? | 23µM* | -4%
CCN(CC)C(=O)[C@H]1C[C@H](CC(=O)NCc2cccc(C(F)(F)F)c2)C(=O)N2CCc3c([nH]c4cc(-c5ccco5)ccc34)[C@]12C | 0%[38.3 µM] | -2% | -5 | ? | 18µM* | nt
O=C(COc1ccccc1F)Nc1c(C(=O)c2ccc3c(c2)OCCO3)oc2ccccc12 | nt | nt | 3 | nt | nt | 9%
CC(=O)N(Cc1ccc(F)cc1)C1=C(NCCc2ccccc2)C(=O)c2ccccc2C1=O | 8% | -1% | 24 | 23µM* | 21µM* | 0%[57.4 µM]
O=C1C=CC(=O)N1Cc1ccccc1 | -6% | 8% | -2 | ? | 16µM* | 11%
O=C1CN(C(=O)c2cc3cc(Cl)ccc3[nH]2)CCN1 | nt | nt | -1 | nt | nt | ?
O=c1[nH]nc(-c2ccco2)c2c1Nc1nnnn1C2c1ccc(Cl)cc1 (stereo not given) | nt | nt | 1 | nt | nt | ?
